{"source": "PubChem BioAssay (NCATS)", "note": "Records with an inconclusive call do not appear. Calls of active or inactive are those of the source. Calls come from the whole dose curve.", "data": [{"biological_target": "Peroxisome proliferator-activated receptor delta (Homo sapiens) (UniProt Q03181)", "sequence (Q03181 whole entry, looked up)": "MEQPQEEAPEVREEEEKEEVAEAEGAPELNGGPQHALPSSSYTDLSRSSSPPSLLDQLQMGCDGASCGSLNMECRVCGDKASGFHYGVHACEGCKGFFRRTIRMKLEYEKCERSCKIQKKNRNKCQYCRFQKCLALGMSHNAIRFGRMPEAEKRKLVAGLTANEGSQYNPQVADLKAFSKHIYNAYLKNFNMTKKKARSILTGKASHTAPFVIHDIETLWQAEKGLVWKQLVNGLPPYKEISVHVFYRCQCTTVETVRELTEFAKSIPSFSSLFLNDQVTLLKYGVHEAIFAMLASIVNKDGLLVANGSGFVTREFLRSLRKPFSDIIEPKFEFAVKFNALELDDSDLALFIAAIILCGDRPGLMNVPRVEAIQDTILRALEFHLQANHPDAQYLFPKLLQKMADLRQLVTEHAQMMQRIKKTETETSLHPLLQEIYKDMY", "assay": "qHTS assay for small molecule agonists of peroxisome proliferator-activated receptor delta signaling (AID 588534);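 note: 0% = DMSO basal wells and 100% = positive control agonist at 10 µM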", "settings": "HEK293T PPARdelta-UAS-bla, beta-lactamase ratio, 18 h; series mostly up to 76.7 µM; activation: at the top concentration", "from_the_text": "NIH Chemical Genomics Center [NCGC] U.S. Environmental Protection Agency [EPA] National Institutes of Environmental Health Sciences [NIEHS] National Toxicology Program [NTP] NCGC Assay Overview The Peroxisome proliferator-activated receptors (PPARs) are lipid-activated transcription factors of the nuclear receptor superfamily with three distinct subtypes namely PPAR alpha, PPAR delta (also called PPAR beta) and PPAR gamma. All these subtypes heterodimerizes with Retinoid X receptor (RXR) and have different physiological functions. […] This role of PPAR delta implicates the potential use of its ligands in the treatment of metabolic disorders.\nCompounds were screened in a titration series in 1536-well format. […] Concentration-response titration points for each compound were fitted to the Hill equation yielding concentrations of half-maximal stimulation (EC50) and maximal response (efficacy) values. qHTS protocol for PPAR-delta beta-lactamase assay in agonist mode [Step] [Parameter] [Value] [Description] 1. Reagent; 6 uL; 4000 cells/well 2. Incubation; 37 C for 5 hrs 3. Compounds; 23 nL; 0.59 nM to 92 uM 4. […] Incubation; 37 C for 18 hrs 6. Detection reagent; 1 uL of CCF4-dye 7. Incubation; RT for 2 hrs 8. Detection; Fluorescence; Envision plate reader", "values": [{"smiles": "CC(C)C(C)C", "activation": "20.6% (inactive)"}, {"smiles": "O=S(=O)(c1ccc(O)cc1)c1ccc(O)cc1", "activation": "-5.59% (inactive)"}, {"smiles": "CCCCC(CC)CO[N+](=O)[O-]", "note": "(stereo not given)", "activation": "4.77% (inactive)"}, {"smiles": "Cc1cccc([N+](=O)[O-])c1C(=O)O", "activation": "1.01% (inactive)"}, {"smiles": "O=C(O)CCCCCCCCC(=O)O", "activation": "2.02% (inactive)"}, {"smiles": "Cc1ccc([N+](=O)[O-])c(N)c1", "activation": "10.7% (inactive)"}, {"smiles": "CCCCO", "outcome": "inactive"}, {"smiles": "CC1(C)CC/C(=C\\c2ccc(Cl)cc2)C1(O)Cn1cncn1", "note": "(stereo not given)", "activation": "-2.35% (inactive)"}, {"smiles": "CCCCC(CC)COCCCN", "note": "(stereo not given)", "activation": "5.73% (inactive)"}, {"smiles": "CC(Oc1cccc(Cl)c1)C(=O)O", "note": "(stereo not given)", "activation": "-17.5% (inactive)"}, {"smiles": "CCCCC/C=C\\C/C=C\\CCCCCCCC(=O)O", "activation": "3.06% (inactive)"}, {"smiles": "CCC(O)OCCCOC", "note": "(stereo not given)", "activation": "4.52% (inactive)"}, {"smiles": "Clc1ccccc1-c1nnc(-c2ccccc2Cl)nn1", "activation": "0.468% (inactive)"}, {"smiles": "CCCCCCCN", "activation": "9.57% (inactive)"}, {"smiles": "C=CCOc1nc(OCC=C)nc(OCC=C)n1", "activation": "-1.13% (inactive)"}, {"smiles": "Cc1cc(C2CC2)nc(Nc2ccccc2)n1", "activation": "-1.16% (inactive)"}, {"smiles": "C=CC(=O)OCC[N+](C)(C)C", "activation": "-4.55% (inactive)"}, {"smiles": "CSc1ccc(Cl)cc1", "activation": "7.79% (inactive)"}, {"smiles": "CCCCCCCC[Si](OCC)(OCC)OCC", "activation": "0.992% (inactive)"}, {"smiles": "C=C[Si](OCCOC)(OCCOC)OCCOC", "activation": "6.37% (inactive)"}, {"smiles": "CC(=O)Nc1ccc(C)cc1", "activation": "-7.13% (inactive)"}, {"smiles": "OCCOCCOCCOCCOCCO", "activation": "0.347% (inactive)"}, {"smiles": "C=C(C)C(=O)OCCC[Si](Cl)(Cl)Cl", "activation": "-0.262% (inactive)"}, {"smiles": "Nc1ccccc1O", "activation": "-8.91% (inactive)"}, {"smiles": "CNC(=O)N(C)c1nc2ccccc2s1", "activation": "-2.09% (inactive)"}, {"smiles": "CCCC[O][Al]([O]CCCC)[O]CCCC", "activation": "6.52% (inactive)"}, {"smiles": "C=C(C)C(=O)OCCOC(=O)C(=C)C", "activation": "-0.886% (inactive)"}, {"smiles": "O=C1NC(=O)c2cc([N+](=O)[O-])ccc21", "activation": "-3.27% (inactive)"}, {"smiles": "CCCCC/C=C\\C/C=C\\CCCCCCCC(=O)OC", "activation": "-0.472% (inactive)"}, {"smiles": "CC(c1ccc(O)cc1)(c1ccc(O)cc1)c1ccc(O)cc1", "activation": "-8.01% (inactive)"}, {"smiles": "CC(C)(C)c1ccc(C(=O)O)cc1", "activation": "-2.69% (inactive)"}, {"smiles": "CCN(Cc1cccc(S(=O)(=O)O)c1)c1ccc(C(=C2C=CC(=[N+](CC)Cc3cccc(S(=O)(=O)O)c3)C=C2)c2ccccc2S(=O)(=O)[O-])cc1", "activation": "-0.635% (inactive)"}, {"smiles": "CN=C(N)NCC1CCOC1", "note": "(stereo not given)", "outcome": "inactive"}, {"smiles": "CCOP(=S)(S)OCC", "activation": "5.6% (inactive)"}, {"smiles": "CCC(C)Nc1c([N+](=O)[O-])cc(C(C)(C)C)cc1[N+](=O)[O-]", "note": "(stereo not given)", "activation": "15.4% (inactive)"}, {"smiles": "O=C(O)[C@@H]1[C@H](C(=O)O)[C@@]2(Cl)C(Cl)=C(Cl)[C@]1(Cl)C2(Cl)Cl", "activation": "2.63% (inactive)"}, {"smiles": "CC(C)N1C(=O)N(c2ccccc2)CSC1=NC(C)(C)C", "activation": "-4.1% (inactive)"}, {"smiles": "O=C=Nc1ccc(Cc2ccc(N=C=O)cc2)cc1", "outcome": "inactive"}, {"smiles": "C[Si](Cl)(Cl)[Si](C)(Cl)Cl", "activation": "1.29% (inactive)"}, {"smiles": "Cc1ccc(N(C)C)cc1", "activation": "-5.09% (inactive)"}]}]}
